In PMC4336329 (PLoS ONE, 2015):
Screen size: about 310,000 compounds; about 2,200 (0.71%) showed an effect of 50% or more. Effects have a minus sign here. The entries come from a sample that favours strong results as a whole.

What follows are compounds tested against human ether-à-go-go-related gene (hERG) potassium channel (human, UniProt Q12809) (assay: primary screen, population patch clamp on CHO cells stably expressing hERG; higher = less effect of the substance).
Procedure: Briefly, Chinese hamster ovary (CHO) cells stably expressing the hERG channel were dislodged from tissue culture flasks and dispensed into PPC plates. […] During the recording, background leak currents were estimated by a 100 ms step to -80 mV from an initial holding potential of -70 mV and subtracted from the subsequent current measurement. The campaign was conducted in two phases using slight differences in recording protocol. In the first phase, the initial voltage pulse used a 100 ms step to -30 mV from a holding potential of -70 mV, a 2 s conditioning step to +25 mV, and a 2 s test step to -30 mV. During the second phase of the screen, the potential during the conditioning step was raised to +45 mV. In both phases of the campaign, a secondary voltage pulse was applied using the same parameters as the second phase initial pulse. The initial and secondary pulses were applied in the absence of compound, and upon application of 1 μM and 10 μM test concentrations. Small molecule effects on hERG current density were quantified by […].

human ether-à-go-go-related gene (hERG) potassium channel, sequence (Q12809 whole entry, looked up): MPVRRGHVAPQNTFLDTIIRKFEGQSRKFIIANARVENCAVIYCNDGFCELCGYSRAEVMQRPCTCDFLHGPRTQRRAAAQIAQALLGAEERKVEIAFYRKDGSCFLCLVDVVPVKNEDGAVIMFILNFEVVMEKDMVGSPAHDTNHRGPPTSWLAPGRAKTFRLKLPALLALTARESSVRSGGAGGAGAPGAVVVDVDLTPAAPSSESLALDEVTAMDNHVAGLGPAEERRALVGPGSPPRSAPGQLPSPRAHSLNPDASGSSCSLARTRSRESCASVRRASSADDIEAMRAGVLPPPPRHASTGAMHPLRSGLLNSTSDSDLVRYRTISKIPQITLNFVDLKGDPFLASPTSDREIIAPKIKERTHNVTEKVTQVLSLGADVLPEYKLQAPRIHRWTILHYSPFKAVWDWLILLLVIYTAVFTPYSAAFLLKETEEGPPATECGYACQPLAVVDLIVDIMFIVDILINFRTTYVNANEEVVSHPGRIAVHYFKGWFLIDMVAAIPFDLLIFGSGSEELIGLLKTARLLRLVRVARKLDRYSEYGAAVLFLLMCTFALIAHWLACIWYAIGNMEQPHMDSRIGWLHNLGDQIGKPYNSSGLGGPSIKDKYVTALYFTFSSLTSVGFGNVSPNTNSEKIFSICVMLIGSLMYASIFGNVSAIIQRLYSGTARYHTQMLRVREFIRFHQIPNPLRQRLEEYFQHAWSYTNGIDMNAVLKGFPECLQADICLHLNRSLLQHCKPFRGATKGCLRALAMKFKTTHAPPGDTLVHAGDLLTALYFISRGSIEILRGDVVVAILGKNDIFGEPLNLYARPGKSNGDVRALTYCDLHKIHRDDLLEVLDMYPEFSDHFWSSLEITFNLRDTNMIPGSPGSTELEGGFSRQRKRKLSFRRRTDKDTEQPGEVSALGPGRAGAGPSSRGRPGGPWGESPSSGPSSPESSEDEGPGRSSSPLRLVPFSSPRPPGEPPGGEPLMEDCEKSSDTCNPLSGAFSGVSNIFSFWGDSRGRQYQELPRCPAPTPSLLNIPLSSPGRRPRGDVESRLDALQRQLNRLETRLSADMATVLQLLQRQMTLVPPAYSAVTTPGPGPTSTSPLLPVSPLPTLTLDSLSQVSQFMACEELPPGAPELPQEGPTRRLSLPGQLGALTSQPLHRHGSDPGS

Row | SMILES | hERG current change (%, negative = inhibition) at 1uM
1 | COc1ccc(-n2ccnc2CN2CCCC(CO)(Cc3cccc(OC)c3)C2)cc1 (stereo not shown) | 0.509%
2 | CN1CCC(=O)N([C@H](CSc2ccc(Br)cc2)c2ccccc2)CC1 | -89.8%
3 | CC(C)N1CCN(Cc2cccn2-c2nccs2)CC1CCO (stereo not shown) | 11.5%
4 | Cc1ccc(CN2CCN(CCCn3cccn3)CC2CCO)cc1 (stereo not shown) | -23.7%
5 | O=C(Oc1ccc(-c2nccc(-c3ccccn3)n2)cc1)c1cccc(C(F)(F)F)c1 | 5.53%
6 | CCCN=Cc1c(CCC)[nH]n(-c2nc3ccccc3s2)c1=O | -4.61%
7 | CCOc1ccc(CN2CCC(Cc3ccccc3)CC2)cc1 | -76.8%
8 | CSCCC(NC(=O)OCc1ccccc1)C(=O)NCc1cccnc1 (stereo not shown) | 9.52%
9 | Cn1c(SCC(=O)NCCN2C(=O)CSC2=O)nc2ccccc2c1=O | 7.27%
10 | COc1ccc(-[n+]2c(-c3ccccc3)cc(-c3ccccc3)cc2-c2ccccc2)cc1.[O-][Cl+3]([O-])([O-])[O-] | -29.2%
11 | O=C(CP(=O)(c1ccccc1)c1ccccc1)N1CCCCC1 | 6.28%
12 | CCN(CC)CCCN(C(=O)c1ccco1)c1nc(-c2ccc(Cl)cc2)cs1.Cl | -25.5%
13 | c1ccc(CCC2CCCCN2Cc2cn[nH]c2-c2cc3ccccc3o2)nc1 (stereo not shown) | -67%
14 | CNC(=S)NC1CC2CCCC(C1)N2Cc1ccc(C)cc1 (stereo not shown) | -4.5%
15 | COc1ccccc1Oc1ccc2c(c1)C(=O)N(c1ccc(Br)c3cccnc13)C2=O | 1.75%
16 | CCOc1ccc(NC(=O)CN2CCN(S(=O)(=O)c3ccc(Cl)cc3)CC2)cc1 | 10.8%
17 | Cc1[nH]c(=O)[nH]c(=O)c1S(=O)(=O)Nc1cccc([N+](=O)[O-])c1C | 11.5%
18 | Cc1cc(C)n2c(Br)c(CSc3nc4ccccc4s3)nc2n1 | -19.3%
19 | Cc1ccc(C(=O)N/C(=C/c2ccc(-c3ccc([N+](=O)[O-])cc3)o2)C(=O)NCCCN(C)C)cc1 | -78%
20 | COc1ccc(NC(=O)c2ccc(S(=O)(=O)NCc3cccnc3)cc2)cc1 | -13.3%
21 | CC(OC(=O)c1ccc2ncsc2c1)C(=O)Nc1ncc(Cl)cc1Cl (stereo not shown) | 8.58%
22 | COc1ccc(Nc2nc(N3CCCCC3)nc3ccccc23)c(OC)c1 | -12.1%
23 | COc1ccc(CN(C(=O)CN2C(=O)c3ccccc3S2(=O)=O)C(C(=O)NCC2CCCO2)c2ccncc2)cc1 (stereo not shown) | 0.0687%
24 | CC[C@]12CCCN3CCc4c(n(c5ccccc45)C(=O)C1)[C@@H]32 | -70.5%
25 | CCOC(=O)C1CCN(Cc2ccc(Cl)nc2)CC1 | 11.6%
